For one sequence, binding signal results are on record in article PMC7862700, “An all-to-all approach to the identification of sequence-specific readers for epigenetic DNA modifications on cytosine”.

What all share (experiment): DAPPL (digital affinity profiling via proximity ligation, sequencing); 10 mM Tris-HCl pH 7.5, 50 mM NaCl, 1 mM DTT, 4% glycerol, room temperature, 30 min; GST-TFs on glutathione beads, 16-mer random dsDNA library, 0.1% formaldehyde crosslink after washing; high values mean tight binding
Details in all cases: protein: recombinant; tags: N-terminal GST; dsDNA, one strand shown

One assay has as its target T1, FLI1 (Homo sapiens, UniProt Q01543 1-452).
T1 sequence: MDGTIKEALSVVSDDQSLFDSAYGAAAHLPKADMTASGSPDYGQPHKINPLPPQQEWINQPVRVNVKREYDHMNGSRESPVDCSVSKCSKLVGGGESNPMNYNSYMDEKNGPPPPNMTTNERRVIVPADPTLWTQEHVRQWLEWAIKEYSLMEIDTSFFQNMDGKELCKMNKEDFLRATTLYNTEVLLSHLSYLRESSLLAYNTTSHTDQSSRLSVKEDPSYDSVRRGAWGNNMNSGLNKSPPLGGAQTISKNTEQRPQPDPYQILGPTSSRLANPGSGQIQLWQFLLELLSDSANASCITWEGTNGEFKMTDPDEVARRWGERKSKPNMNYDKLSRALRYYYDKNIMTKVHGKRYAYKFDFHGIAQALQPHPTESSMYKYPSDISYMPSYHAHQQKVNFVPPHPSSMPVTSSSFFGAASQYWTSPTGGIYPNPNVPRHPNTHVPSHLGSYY
Summed up:
(§1)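 The binding signal reported is, for every hexamer, its read frequency for a factor over its read frequency for the tag-only sample. Reads came from pools of yeast-expressed, GST-fused human transcription factors on glutathione beads, barcoded with DNA and mixed with that sample, which were incubated with 200 nmole of a random double-stranded 16-mer DNA library in Tris/NaCl/DTT/glycerol buffer at room temperature for 30 min. After washing, the pools were crosslinked with 0.1% formaldehyde, proximity-ligated with BsaI/T4 ligase for 1 h at 37 °C, PCR-amplified and sequenced on an Illumina NextSeq500.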

Another assay addresses T2, ELK1 (Homo sapiens, UniProt P19419 1-428).
T2 sequence: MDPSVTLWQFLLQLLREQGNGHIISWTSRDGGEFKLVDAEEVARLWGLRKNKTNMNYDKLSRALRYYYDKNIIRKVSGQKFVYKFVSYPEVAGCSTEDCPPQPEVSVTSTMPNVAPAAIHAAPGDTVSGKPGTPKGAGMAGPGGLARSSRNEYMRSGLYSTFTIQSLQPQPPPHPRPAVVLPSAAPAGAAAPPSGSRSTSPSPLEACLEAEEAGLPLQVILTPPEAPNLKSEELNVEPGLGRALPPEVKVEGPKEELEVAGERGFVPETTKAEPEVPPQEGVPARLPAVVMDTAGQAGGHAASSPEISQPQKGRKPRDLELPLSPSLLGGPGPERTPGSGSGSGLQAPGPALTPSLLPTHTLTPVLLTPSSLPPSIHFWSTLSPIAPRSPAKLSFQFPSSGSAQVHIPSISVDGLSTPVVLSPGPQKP
An outline of the steps: as §1

The next assay addresses T3, GABPA (Homo sapiens, UniProt Q06546 1-454).
T3 sequence: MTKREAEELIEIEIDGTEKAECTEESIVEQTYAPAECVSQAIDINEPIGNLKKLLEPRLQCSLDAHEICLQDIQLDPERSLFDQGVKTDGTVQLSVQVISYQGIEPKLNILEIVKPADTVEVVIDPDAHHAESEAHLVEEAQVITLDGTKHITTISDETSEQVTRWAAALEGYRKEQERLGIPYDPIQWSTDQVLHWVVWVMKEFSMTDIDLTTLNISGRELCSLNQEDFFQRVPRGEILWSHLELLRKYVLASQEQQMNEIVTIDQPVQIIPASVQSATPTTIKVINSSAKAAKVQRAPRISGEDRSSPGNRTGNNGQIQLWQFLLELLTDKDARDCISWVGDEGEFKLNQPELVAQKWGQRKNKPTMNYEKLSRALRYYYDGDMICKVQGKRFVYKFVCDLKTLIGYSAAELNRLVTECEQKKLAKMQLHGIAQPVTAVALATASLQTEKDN
Summed up: as §1

For a further assay, the target named is T4, ERG (Homo sapiens, UniProt P11308 1-479).
T4 sequence: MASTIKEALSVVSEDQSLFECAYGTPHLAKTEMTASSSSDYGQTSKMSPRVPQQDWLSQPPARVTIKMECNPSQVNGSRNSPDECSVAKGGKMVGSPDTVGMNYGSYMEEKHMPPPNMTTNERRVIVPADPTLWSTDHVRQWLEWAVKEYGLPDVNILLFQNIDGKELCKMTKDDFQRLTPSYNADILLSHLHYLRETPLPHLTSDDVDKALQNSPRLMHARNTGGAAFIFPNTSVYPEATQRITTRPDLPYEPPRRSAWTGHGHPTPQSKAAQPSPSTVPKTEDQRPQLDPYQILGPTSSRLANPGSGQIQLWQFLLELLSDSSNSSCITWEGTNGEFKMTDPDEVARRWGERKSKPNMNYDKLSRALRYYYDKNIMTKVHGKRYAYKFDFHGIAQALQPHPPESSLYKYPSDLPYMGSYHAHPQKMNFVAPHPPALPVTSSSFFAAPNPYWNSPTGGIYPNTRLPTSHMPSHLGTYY
An outline of the steps:
as §1

The target in another assay is ELF1 (Homo sapiens, UniProt P32519 1-619). Summed up:
as §1

The next assay has as its target T5, EHF (Homo sapiens, UniProt Q9NZC4 1-300).
T5 sequence: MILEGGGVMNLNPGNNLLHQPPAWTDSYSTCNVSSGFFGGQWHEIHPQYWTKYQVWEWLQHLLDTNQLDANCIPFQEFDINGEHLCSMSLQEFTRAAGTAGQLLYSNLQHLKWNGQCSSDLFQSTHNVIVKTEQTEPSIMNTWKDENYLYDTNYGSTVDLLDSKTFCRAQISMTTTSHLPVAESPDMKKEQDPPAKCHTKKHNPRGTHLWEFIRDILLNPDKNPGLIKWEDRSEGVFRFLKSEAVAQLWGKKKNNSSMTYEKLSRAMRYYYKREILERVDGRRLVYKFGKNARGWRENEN
Summed up:
as §1

In the next assay the target is SPI1 (Homo sapiens, UniProt P17947 1-270). Summed up:
as §1

Another assay addresses SPIB (Homo sapiens, UniProt Q01892 1-262). Summed up:
as §1

The target in another assay is T6, ELK3 (Homo sapiens, UniProt P41970 1-407).
T6 sequence: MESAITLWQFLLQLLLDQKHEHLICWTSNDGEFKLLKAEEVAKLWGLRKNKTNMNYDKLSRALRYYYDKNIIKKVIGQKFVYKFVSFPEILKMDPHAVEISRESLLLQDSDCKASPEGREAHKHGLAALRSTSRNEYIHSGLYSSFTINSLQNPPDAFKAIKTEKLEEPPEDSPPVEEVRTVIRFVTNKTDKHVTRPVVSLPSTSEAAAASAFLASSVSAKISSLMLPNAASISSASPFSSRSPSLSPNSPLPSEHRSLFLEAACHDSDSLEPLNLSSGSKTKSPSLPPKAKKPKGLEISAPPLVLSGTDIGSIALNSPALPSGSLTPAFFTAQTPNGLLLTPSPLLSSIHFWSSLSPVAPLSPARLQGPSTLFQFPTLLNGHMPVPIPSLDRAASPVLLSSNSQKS
Summed up: as §1

For a further assay, the target named is T7, FEV (Homo sapiens, UniProt Q99581 1-238).
T7 sequence: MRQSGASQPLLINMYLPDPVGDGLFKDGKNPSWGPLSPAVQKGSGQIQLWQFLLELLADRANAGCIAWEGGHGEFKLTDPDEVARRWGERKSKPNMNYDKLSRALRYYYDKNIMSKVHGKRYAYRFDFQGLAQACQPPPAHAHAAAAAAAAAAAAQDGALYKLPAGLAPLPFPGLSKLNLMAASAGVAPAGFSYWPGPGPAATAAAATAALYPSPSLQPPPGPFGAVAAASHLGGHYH
An outline of the steps: as §1

Another assay has as its target ETV5 (Homo sapiens, UniProt P41161 1-510). An outline of the steps: as §1
The next assay has as its target T8, SPIC (Homo sapiens, UniProt Q8N5J4 1-248).
T8 sequence: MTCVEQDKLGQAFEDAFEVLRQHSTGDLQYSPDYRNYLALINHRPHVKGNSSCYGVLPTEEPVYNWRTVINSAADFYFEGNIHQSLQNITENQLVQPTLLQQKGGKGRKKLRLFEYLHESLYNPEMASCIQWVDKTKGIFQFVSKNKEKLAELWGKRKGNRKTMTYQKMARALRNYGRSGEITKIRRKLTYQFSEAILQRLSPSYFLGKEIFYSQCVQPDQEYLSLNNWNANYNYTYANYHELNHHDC
An outline of the steps:
as §1

The target in another assay is ELF4 (Homo sapiens, UniProt Q99607 1-663). An outline of the steps: as §1
In a further assay the target is T9, ELK4 (Homo sapiens, UniProt P28324-2 1-405).
T9 sequence: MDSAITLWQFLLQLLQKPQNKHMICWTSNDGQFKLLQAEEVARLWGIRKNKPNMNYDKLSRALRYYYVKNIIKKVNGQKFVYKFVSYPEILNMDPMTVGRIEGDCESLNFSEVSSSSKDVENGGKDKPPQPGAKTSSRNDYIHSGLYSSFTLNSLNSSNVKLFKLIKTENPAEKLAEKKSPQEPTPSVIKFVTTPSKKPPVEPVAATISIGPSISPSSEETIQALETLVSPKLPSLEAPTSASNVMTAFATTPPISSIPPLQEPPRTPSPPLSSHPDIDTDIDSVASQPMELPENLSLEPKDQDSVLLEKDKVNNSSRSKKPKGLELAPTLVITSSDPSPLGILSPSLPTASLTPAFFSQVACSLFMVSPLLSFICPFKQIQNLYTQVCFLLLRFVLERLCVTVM
An outline of the steps:
as §1

A further assay deals with T10, ETV2 (Homo sapiens, UniProt O00321 1-342).
T10 sequence: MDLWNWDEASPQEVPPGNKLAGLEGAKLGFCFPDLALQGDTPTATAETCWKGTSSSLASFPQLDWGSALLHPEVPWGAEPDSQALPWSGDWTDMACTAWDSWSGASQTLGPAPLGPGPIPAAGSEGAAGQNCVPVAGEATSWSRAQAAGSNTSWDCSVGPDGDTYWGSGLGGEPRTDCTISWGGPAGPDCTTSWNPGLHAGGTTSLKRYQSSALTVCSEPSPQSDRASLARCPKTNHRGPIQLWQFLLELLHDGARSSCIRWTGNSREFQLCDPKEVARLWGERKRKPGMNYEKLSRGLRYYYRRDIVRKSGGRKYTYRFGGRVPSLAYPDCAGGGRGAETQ
Summed up:
as §1

Another assay concerns the target T11, ELF3 (Homo sapiens, UniProt P78545 1-371).
T11 sequence: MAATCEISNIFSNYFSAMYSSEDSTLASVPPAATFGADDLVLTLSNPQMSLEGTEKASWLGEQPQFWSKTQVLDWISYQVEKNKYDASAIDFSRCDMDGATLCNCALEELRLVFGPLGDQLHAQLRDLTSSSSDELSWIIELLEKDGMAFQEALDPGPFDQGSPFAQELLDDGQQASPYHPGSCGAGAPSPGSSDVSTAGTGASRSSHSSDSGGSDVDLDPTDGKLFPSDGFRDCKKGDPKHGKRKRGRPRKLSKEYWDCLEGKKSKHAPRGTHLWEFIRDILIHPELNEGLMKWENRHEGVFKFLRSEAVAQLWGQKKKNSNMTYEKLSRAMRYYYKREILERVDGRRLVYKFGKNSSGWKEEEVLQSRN
Summed up: as §1

For the next assay, the target named is CRX (Homo sapiens, UniProt O43186 1-299). Summed up:
as §1

A further assay addresses ETV1 (Homo sapiens, UniProt P50549 1-477). An outline of the steps:
as §1

Chain of CRX (O43186 whole entry): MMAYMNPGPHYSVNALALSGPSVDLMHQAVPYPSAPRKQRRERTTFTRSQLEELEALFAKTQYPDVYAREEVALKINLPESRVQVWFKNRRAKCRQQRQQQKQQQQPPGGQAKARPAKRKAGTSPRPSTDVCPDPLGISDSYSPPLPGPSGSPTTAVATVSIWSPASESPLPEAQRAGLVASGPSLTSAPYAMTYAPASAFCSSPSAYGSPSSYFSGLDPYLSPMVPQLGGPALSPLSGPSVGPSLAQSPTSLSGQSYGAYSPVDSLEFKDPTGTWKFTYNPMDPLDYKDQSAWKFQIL
Chain of ELF4 (Q99607 whole entry): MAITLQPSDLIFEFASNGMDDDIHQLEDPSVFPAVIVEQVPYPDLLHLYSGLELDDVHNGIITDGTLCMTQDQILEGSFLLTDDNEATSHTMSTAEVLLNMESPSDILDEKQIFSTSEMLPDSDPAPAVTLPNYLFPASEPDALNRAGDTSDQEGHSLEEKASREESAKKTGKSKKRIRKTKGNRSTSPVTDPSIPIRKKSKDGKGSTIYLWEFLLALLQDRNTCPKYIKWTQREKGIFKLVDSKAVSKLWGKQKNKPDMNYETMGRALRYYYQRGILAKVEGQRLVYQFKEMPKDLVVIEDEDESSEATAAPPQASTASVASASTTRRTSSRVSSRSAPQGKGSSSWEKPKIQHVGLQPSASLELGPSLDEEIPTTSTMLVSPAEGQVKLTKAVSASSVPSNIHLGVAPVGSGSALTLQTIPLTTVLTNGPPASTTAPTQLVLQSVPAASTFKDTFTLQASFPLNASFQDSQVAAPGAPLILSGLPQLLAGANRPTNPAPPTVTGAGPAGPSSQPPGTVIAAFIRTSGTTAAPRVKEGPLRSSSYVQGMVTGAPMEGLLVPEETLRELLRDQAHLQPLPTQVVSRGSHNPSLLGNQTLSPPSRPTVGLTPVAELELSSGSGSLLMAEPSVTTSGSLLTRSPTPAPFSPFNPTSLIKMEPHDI
Chain of ETV1 (P50549 whole entry): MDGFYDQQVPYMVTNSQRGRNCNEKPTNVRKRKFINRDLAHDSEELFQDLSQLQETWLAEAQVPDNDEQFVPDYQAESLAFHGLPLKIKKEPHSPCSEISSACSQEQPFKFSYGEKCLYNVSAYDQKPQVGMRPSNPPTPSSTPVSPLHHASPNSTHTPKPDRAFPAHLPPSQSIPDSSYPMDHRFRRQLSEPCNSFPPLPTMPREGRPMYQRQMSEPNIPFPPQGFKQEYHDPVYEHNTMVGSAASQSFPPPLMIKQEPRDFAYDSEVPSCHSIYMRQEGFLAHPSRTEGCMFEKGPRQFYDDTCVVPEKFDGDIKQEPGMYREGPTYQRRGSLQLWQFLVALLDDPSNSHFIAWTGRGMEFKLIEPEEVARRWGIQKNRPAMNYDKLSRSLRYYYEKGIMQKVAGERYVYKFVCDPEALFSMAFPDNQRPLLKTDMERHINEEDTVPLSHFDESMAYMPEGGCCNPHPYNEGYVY
Chain of ELF1 (P32519 whole entry): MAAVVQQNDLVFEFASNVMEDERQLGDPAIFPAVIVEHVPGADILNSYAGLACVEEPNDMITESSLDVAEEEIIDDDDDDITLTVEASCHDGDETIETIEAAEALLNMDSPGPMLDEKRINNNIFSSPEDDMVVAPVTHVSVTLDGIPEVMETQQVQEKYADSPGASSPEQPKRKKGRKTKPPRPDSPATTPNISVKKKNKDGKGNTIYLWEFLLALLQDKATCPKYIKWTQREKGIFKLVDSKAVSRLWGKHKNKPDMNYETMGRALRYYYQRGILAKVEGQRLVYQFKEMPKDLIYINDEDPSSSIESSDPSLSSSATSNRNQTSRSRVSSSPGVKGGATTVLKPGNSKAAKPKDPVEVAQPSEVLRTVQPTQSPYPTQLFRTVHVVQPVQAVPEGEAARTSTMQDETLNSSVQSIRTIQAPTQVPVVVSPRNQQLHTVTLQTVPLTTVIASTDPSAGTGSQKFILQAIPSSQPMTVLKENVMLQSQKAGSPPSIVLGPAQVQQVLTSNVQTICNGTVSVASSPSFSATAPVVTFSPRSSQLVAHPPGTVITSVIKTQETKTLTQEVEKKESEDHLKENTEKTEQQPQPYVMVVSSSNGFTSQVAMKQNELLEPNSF
Chain of SPIB (Q01892 whole entry): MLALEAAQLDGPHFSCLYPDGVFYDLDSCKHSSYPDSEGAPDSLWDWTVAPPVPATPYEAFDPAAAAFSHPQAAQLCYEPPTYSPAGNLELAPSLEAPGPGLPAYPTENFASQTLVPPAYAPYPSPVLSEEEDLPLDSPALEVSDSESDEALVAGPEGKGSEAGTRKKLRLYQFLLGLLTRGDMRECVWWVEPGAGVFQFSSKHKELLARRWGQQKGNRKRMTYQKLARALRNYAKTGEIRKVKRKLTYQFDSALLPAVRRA
Chain of ETV5 (P41161 whole entry): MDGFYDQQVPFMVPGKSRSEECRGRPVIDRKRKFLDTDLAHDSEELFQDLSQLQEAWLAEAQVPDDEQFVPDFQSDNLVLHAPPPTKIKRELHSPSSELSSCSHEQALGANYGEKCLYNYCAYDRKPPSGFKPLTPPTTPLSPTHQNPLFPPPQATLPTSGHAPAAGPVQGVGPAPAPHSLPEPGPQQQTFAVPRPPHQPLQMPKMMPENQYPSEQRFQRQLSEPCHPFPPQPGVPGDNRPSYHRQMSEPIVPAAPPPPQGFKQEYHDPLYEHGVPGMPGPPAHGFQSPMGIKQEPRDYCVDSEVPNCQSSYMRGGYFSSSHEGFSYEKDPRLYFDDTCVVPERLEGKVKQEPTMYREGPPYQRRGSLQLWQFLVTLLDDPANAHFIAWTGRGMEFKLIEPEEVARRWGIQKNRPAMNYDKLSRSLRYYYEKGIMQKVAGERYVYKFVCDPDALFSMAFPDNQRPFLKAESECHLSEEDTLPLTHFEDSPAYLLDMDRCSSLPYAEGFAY

For the sequence CCTGTA, the binding signal in the assay with FLI1 is 1.31 fold enrichment (6-mer frequency, TF over GST control); with ELK1, 1.16 fold enrichment (6-mer frequency, TF over GST control); in the assay with GABPA it was 1.12 fold enrichment (6-mer frequency, TF over GST control); in the assay with ERG it was 1.28 fold enrichment (6-mer frequency, TF over GST control); with ELF1, 1.14 fold enrichment (6-mer frequency, TF over GST control); with EHF, 1.14 fold enrichment (6-mer frequency, TF over GST control). In addition, the binding signal with SPI1 is 1.28 fold enrichment (6-mer frequency, TF over GST control); in the assay with SPIB it was 1.19 fold enrichment (6-mer frequency, TF over GST control); with ELK3, 1.28 fold enrichment (6-mer frequency, TF over GST control); in the assay with FEV it was 1.2 fold enrichment (6-mer frequency, TF over GST control); with ETV5, 1.26 fold enrichment (6-mer frequency, TF over GST control); with SPIC, 1.23 fold enrichment (6-mer frequency, TF over GST control). Besides, the binding signal in the assay with ELF4 is 1.25 fold enrichment (6-mer frequency, TF over GST control); with ELK4, 1.16 fold enrichment (6-mer frequency, TF over GST control); with ETV2, 1.21 fold enrichment (6-mer frequency, TF over GST control); in the assay with ELF3 it was 1.09 fold enrichment (6-mer frequency, TF over GST control); with CRX it was 1.04 fold enrichment (6-mer frequency, TF over GST control); in the assay with ETV1, 1.3 fold enrichment (6-mer frequency, TF over GST control).
